PubChem BioAssay (NCI)
This is part of a sample that, as a whole, favours compounds with a hit. Of some 83,000 tested, about 20% had one in any assay.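 Assay: single dose, 48 h. Readout: percent growth (0 = no net growth; negative = cell death). Active: <10.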 Unmarked numbers belong to inactive results. Active and inactive are the calls of the source.

Assays:
Assay in all cases: NCI-60 one-dose screen, 48 h (100 = growth as untreated, 0 = no growth, -100 = all killed)
Conditions in all cases: 10 µM unless noted
[1] = test system: OVCAR-8 ovarian
[2] = test system: OVCAR-5 ovarian
[3] = test system: OVCAR-4 ovarian
[4] = test system: SK-OV-3 ovarian
[5] = test system: OVCAR-3 ovarian
[6] = test system: HS 578T breast
[7] = test system: NCI/ADR-RES ovarian
[8] = test system: T-47D breast
[9] = test system: IGROV1 ovarian

Row | Structure (SMILES) | growth [1] | growth [2] | growth [3] | growth [4] | growth [5] | growth [6] | growth [7] | growth [8] | growth [9]
1 | Cc1c(C(N)=O)sc2c1C(=O)N(Cc1ccccc1)C1=NN=C(c3ccc(Cl)cc3)CN12 | 18.1% | 57.2% | 48.6% | 58.5% | 31.5% | 78.2% | 9.99% (active) | 63.4% | –
2 | CC(C)C/C(=N\NC(=O)c1ccncc1)c1cc(Cl)ccc1O | 11.7% | 37.3% | 14.5% | 24.5% | – | – | 5.17% (active) | 25.1% | 9.3% (active)
3 | CC(C)(C)c1cc(O)c(O)c(C(C)(C)C)c1 | 39.8% | 55.3% | – | 67% | 20.9% | 43.6% | 51.9% | 12.8% | 49.9%
4 | CCN(CC)c1ccc(C(O)C2=CC(=O)c3ccccc3C2=O)cc1 (stereo not given) | -3.87% (active) | -23.8% (active) | – | 73.1% | -77.2% (active) | -10.6% (active) | 84.4% | -60.6% (active) | -42.7% (active)
5 | O=C(NCCCO)c1cc(Cl)ccc1O | 17.8% | 45% | – | 40.6% | -14.9% (active) | 19.3% | 95.8% | 30% | 28.1%
6 | CC1=CC(=O)C(C(C)=Nc2ccccc2Cl)C(=O)O1 (stereo not given) | 96.9% | 151% | 99.5% | 104% | – | 83.6% | 140% | 105% | –
7 | Cc1nn(-c2ccc(Cl)cc2)c2nc3c(nc12)c(=O)oc1ccccc13 | – | 98% | 113% | 107% | 118% | 107% | 102% | 111% | 119%
8 | Cc1c(C(N)=O)sc2c1c(=O)n(Cc1ccccc1)c1nnc(S(=O)(=O)CC(=O)Nc3ccc(Cl)cc3)n21 | – | 82.7% | – | 18.7% | 5.69% (active) | 17.8% | 108% | 21.8% | 40%
9 | COc1cc(/C=C/C(=O)c2ccc(F)cc2)ccc1OCCCCCOc1cc2c(cc1OC)C(=O)N1CCCC1C=N2 (stereo not given) | 4.8% (active) | – | -37.5% (active) | -4.32% (active) | -8.63% (active) | -24.8% (active) | 8.85% (active) | -4.98% (active) | -66.5% (active)
10 | Cc1nn(-c2ccccc2)c2nc3c(nc12)C(=O)CCC3 | – | 104% | 81.4% | 99.7% | 98.8% | 97.1% | 94.8% | 79.2% | 96.6%
11 | CC(=O)c1cc(C(=O)c2ccc3c(c2)Sc2ccccc2N3)c2c(C)cc(C)cn12 | – | 39.7% | 39.8% | 21% | -26.1% (active) | 20.5% | 12.9% | 48.2% | 28.3%
12 | Cc1c(C(N)=O)sc2c1c(=O)n(Cc1ccccc1)c1nnc(SCC(=O)Nc3ccc(Cl)cc3)n21 | – | 64.9% | -80.2% (active) | – | -3.77% (active) | 6.54% (active) | 82.2% | -23.9% (active) | 23.1%
13 | CC/C=C\C=C/C(=O)N/C=C/CC1Cc2cccc(O)c2C(=O)O1 (stereo not given) | 90.5% | – | 80.2% | 63.9% | 86% | 50.7% | 57.2% | 67.2% | 79.1%
14 | Cc1nn(-c2ccc(Cl)cc2)c2nc3c(nc12)C(=O)c1ccccc1-3 | – | 90.8% | 34.5% | 32.7% | 62.8% | 63.7% | 62.9% | 73.7% | 77.3%
15 | COc1ccc(C(=O)COc2cccc(/C=C3\Oc4ccc5ccccc5c4C3=O)c2)cc1 | 70.1% | 103% | – | 99.5% | – | 93.3% | 96.4% | 37.9% | –
16 | CCOC(=O)c1cc(-c2cccnc2)nc2c(Cl)cc(Cl)cc12 | 104% | – | 89.9% | – | 80% | 95% | 94% | 85.3% | –
17 | Cc1nn(-c2ccc(Cl)cc2)c2nc3c(nc12)C(=O)C(=O)c1ccccc1-3 | – | 95.9% | 48.4% | 93.8% | 2.92% (active) | 61.3% | 76.5% | 67.6% | 59.1%
18 | CCn1c2ccccc2c2ccc(C(C)=O)cc21 | – | 89.9% | 96.7% | 111% | 112% | 144% | 101% | 96.6% | 111%
19 | Cc1nn(-c2ccc(Br)cc2)c2nc3c(nc12)C(=O)C(=O)c1ccccc1-3 | – | 100% | 88.3% | 93.6% | 101% | 105% | 86.4% | 91.2% | 81.9%
20 | Cc1ccc(NC(=O)CSc2nnc3n(Cc4ccccc4)c(=O)c4c(C)c(C(N)=O)sc4n23)cc1 | – | 75.8% | -62.3% (active) | -7.67% (active) | 9.55% (active) | 6.99% (active) | 92.8% | -19.7% (active) | 50.8%
21 | COC(=O)[C@]1(CCSC)N[C@H](c2cn(-c3ccccc3)nc2C)[C@@H]2C(=O)N(c3ccccc3)C(=O)[C@@H]21 | – | 104% | 106% | 95.2% | 98.7% | 93.7% | 91% | 108% | 118%
22 | COc1ccc(C(=O)/C=C/c2c(Cl)nc3c(c(C)nn3-c3ccccc3)c2-c2ccc(Br)cc2)cc1 | – | 99.6% | 107% | 97.3% | – | 113% | 108% | 100% | –

Row | Structure (SMILES) | growth [1] | growth [2] | growth [3] | growth [4] | growth [5] | growth [6] | growth [7] | growth [8] | growth [9]
23 | c1ccc2cc(C[n+]3ccn(CCCCCCCn4cc[n+](Cc5ccc6ccccc6c5)c4)c3)ccc2c1 | – | 48.2% | 37.3% | 36.1% | 44.4% | 61.5% | 99.7% | 23.4% | 27.5%
24 | CSc1ncc2ncn(C3OC(CO)C(O)C3O)c2n1 (stereo not given) | 138% | 156% | – | 104% | – | 95.2% | 143% | 101% | –
25 | O=C(OCCBr)c1ccc(Cl)c([N+](=O)[O-])c1 | – | 108% | – | 79.4% | -21.3% (active) | -29.9% (active) | 113% | -57.2% (active) | 102%
26 | COc1ccc2nc3cc(Cl)ccc3c(Nc3cc(C(C)C)c(O)cc3C)c2c1 | 50.4% | – | 30.2% | 63.3% | – | 65.5% | 38% | 13.9% | –
27 | Cc1nn(-c2ccccc2)c(Cl)c1C(CC(=O)c1ccc(Cl)cc1)CC(=O)c1ccc(Cl)cc1 | – | 93.8% | 97.8% | 91.8% | 91.7% | 97.3% | 90.2% | 85.8% | 101%
28 | CC12CCC3C(CCC4CC(=O)/C(=C\O)CC43C)C1CCC(=O)O2 (stereo not given) | 101% | 95.7% | – | 128% | 114% | – | 96.1% | 117% | –
29 | CCSc1nnc2n(Cc3ccccc3)c(=O)c3c(C)c(C(N)=O)sc3n12 | – | 94.3% | 99.5% | 88.5% | 119% | 101% | 97.1% | 99.8% | –
30 | c1cnc2ccc3ncccc3c2c1 | – | – | 110% | 106% | 103% | 109% | 128% | 116% | –
31 | CCOC(=O)C1=NN(c2ccc(Cl)cc2)C2C3N(c4ccc(Cl)cc4)N=C(C(=O)OCC)N3c3ccccc3N12 (stereo not given) | 101% | – | 92.4% | 115% | – | 120% | 101% | 102% | 76.7%
32 | Cc1nn(-c2ccccc2)c2ncc3c(c12)C(=O)N(Cc1ccccc1)C3=O | – | 63.6% | -57.8% (active) | 14.7% | 19.2% | 22.7% | 42.1% | 43.4% | 14.7%
33 | Clc1ccccc1[C@@H]1C[C@@H]2Cc3cc(Br)c4ccccc4c3N1O2 | – | 70.9% | 49.9% | 38.5% | -8.24% (active) | 28.4% | 15.4% | 65.3% | 48.7%
34 | O=C1Cc2cc(CCn3cncn3)c(Cl)cc2N1 | – | 87.4% | 86.8% | 79.3% | 71.7% | 28.6% | 52.9% | 99.1% | 84.7%
35 | O=C(/C=C/c1cc2ccccc2[nH]c1=O)c1ccc(O)cc1 | 22.3% | – | 62.9% | 39.8% | -18.8% (active) | -27.2% (active) | 36.4% | 66.1% | 53.8%
36 | c1ccc(-c2nn[nH]n2)c(-c2ccc(CN3CCN(c4nsc5ccccc45)CC3)cc2)c1 | – | 96.8% | – | 105% | 91.4% | 105% | 92% | 68.7% | 113%
37 | O=C(/C=C/c1cc2ccccc2[nH]c1=O)c1ccc(Cl)cc1 | 23.1% | – | – | 58% | -10.1% (active) | 54% | -6.67% (active) | 34% | –
38 | COc1cccc(CCC2C(=O)CCCC2=O)c1 | – | 103% | – | 102% | 99.9% | – | 110% | 97.4% | 111%
39 | O=C1Cc2cc(CCN3CCN(CCOCCO)CC3)c(Cl)cc2N1Cc1ccc(-c2ccccc2-c2nn[nH]n2)cc1 | – | 96.6% | 89.6% | 93.8% | – | 85% | 90.6% | 101% | –
40 | Cc1nn(-c2ccccc2)c2nc(Cl)c(/C=C/C(=O)c3ccccc3)c(-c3ccccc3)c12 | – | 103% | – | 102% | 116% | 95.5% | – | 107% | 120%
41 | O=C(NCCc1ccccc1)C1CCC(=O)N1Cc1ccc(Br)cc1 (stereo not given) | – | 94.4% | 111% | 101% | 116% | 113% | 107% | 106% | 103%
42 | CCOC(Cc1c(N)[nH]c(=S)[nH]c1=O)OCC | 96.2% | 93.9% | – | 107% | 120% | 120% | – | 99% | –
43 | COC(=O)[C@]1(C(C)C)N[C@H](c2cn(-c3ccccc3)nc2-c2ccccc2)[C@@H]2C(=O)N(c3ccc(Cl)cc3)C(=O)[C@@H]21 | – | 101% | 117% | 92.7% | 89.1% | 117% | 90.3% | 93.6% | 103%
44 | COC(=O)[C@]1(CCSC)N[C@H](c2cn(-c3ccccc3)nc2C)[C@@H]2C(=O)N(c3ccc(C)cc3)C(=O)[C@@H]21 | – | 94.6% | 112% | 98.5% | 114% | 103% | 93.4% | 101% | 115%
